IDE exosite inh: exo-site inhibitors of human insulin-degrading enzyme. P14735. z-score at 20 µM. 17,000 compounds, 6.3% hits. purified IDE, FL-6b probe fluorescence polarization; stronger effect = lower value;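 active = z-score of -3 or lower, meaning strong loss of probe binding signal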;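 note: His-tagged human IDE residues 42-1019 made in E. coli with 30 nM FL-6b probe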
Target sequence (P14735 42-1019 limits assumed): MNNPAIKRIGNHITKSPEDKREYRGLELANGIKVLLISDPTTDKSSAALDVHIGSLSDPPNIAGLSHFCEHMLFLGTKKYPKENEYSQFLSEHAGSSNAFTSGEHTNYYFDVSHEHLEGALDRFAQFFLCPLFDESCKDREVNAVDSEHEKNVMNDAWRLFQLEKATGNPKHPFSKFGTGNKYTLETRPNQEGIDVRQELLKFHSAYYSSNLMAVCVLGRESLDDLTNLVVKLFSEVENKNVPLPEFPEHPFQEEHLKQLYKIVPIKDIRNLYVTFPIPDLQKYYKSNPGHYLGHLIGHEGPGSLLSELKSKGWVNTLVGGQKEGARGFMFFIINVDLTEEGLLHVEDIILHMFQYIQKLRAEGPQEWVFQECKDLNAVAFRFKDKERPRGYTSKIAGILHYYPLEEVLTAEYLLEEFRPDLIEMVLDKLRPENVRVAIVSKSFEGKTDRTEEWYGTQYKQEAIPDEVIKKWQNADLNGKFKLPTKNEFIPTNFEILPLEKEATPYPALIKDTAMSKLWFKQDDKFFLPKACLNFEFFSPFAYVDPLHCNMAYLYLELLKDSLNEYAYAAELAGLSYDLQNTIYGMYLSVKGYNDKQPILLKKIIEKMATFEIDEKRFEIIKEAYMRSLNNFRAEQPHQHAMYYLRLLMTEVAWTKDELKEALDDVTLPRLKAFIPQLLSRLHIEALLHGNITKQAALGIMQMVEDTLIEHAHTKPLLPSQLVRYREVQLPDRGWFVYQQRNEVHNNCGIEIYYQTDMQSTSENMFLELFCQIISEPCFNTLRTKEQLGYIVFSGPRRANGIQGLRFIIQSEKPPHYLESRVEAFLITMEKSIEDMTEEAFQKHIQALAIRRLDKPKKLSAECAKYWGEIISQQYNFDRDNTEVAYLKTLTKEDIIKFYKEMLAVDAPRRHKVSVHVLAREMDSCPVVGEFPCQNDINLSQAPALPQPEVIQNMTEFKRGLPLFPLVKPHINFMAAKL
Active calls of the source: *. The sample as a whole holds a higher share of hits than the screen did.

SMILES	IDE exosite inh
COc1ccc(-c2ccc([C@H]3[C@H](CO)N4CCCCN(C(=O)Cc5ccccc5)C[C@@H]34)cc2)cc1	0.59
O=C(O)[C@@H]1[C@@H](CO)[C@@H]2Cn3c(ccc(-c4ccncc4)c3=O)[C@H]1N2S(=O)(=O)c1ccccc1F	0.56
O=C(Cc1ccccn1)N1CCCCN2[C@H](C1)[C@@H](c1ccc(-c3ccccc3F)cc1)[C@@H]2CO	-4.5*
COc1cccc(-c2ccc([C@@H]3[C@H](CO)N4CCCCN(C(=O)Cc5ccncc5)C[C@@H]34)cc2)c1	-3.9*
C[C@H]1CN([C@@H](C)CO)C(=O)CCCn2cc(nn2)CO[C@@H]1CN(C)C(=O)Oc1ccc2ccccc2c1	-0.24
COc1ccccc1CN1[C@H](CO)[C@H](c2ccccc2)C12CN(C(=O)Cc1ccccc1)C2	-0.3
COc1ccc(C#Cc2ccc([C@@H]3[C@H](CO)N4CCCCN(C(=O)Cc5ccncc5)C[C@@H]34)cc2)cc1	3.8
O=C(Cc1ccccn1)N1CCCCN2[C@H](CO)[C@H](c3ccc(-c4ccccc4F)cc3)[C@@H]2C1	-4.2*
O=C(Cc1ccccc1)N1CCCCN2[C@H](C1)[C@@H](c1ccc(C#Cc3ccccc3)cc1)[C@@H]2CO	-2.6
COc1cccc(-c2ccc([C@H]3[C@@H](CO)N4CCCCN(C(=O)Cc5ccncc5)C[C@H]34)cc2)c1	-2.5
O=C(Cc1ccccc1)N1CC2(C1)[C@H](c1ccccc1)[C@@H](CO)N2Cc1cccc(Cl)c1	-0.62
COc1ccc(-c2ccc([C@@H]3[C@H]4CN(C(=O)Cc5ccccc5)CCCCN4[C@H]3CO)cc2)cc1	3.5
C/C=C/c1ccc([C@H]2[C@@H](CO)N3CCCCN(C(=O)Cc4ccncc4)C[C@H]23)cc1	0.65
COc1ccc(C#Cc2ccc([C@H]3[C@H]4CN(C(=O)Cc5ccccc5)CCCCN4[C@H]3CO)cc2)cc1	3.1
O=C([C@H]1N[C@H]2c3cccc(=O)n3C[C@H]2[C@@H]1CO)N1CCCCC1	0.87
O=C(Cc1ccccn1)N1CCCCN2[C@H](CO)[C@@H](c3ccc(C#Cc4ccccc4)cc3)[C@H]2C1	-0.97
O=C(Cc1ccccn1)N1CCCCN2[C@H](CO)[C@@H](c3ccc(-c4ccccc4)cc3)[C@@H]2C1	-2.4
O=C(Cc1ccccc1)N1CCCCN2[C@@H](CO)[C@H](c3ccc(-c4ccccc4)cc3)[C@@H]2C1	-0.0073
O=C(Cc1ccccn1)N1CCCCN2[C@H](CO)[C@H](c3ccc(C#Cc4ccccc4)cc3)[C@H]2C1	-9.5*
CC(C)CC#Cc1ccc([C@@H]2[C@H](CO)N3CCCCN(C(=O)Cc4ccccn4)C[C@@H]23)cc1	3.5
O=C(Cc1ccccc1)N1CC2(C1)[C@H](c1ccccc1)[C@H](CO)N2Cc1cccc(Cl)c1	-1.7
COc1ccc(C#Cc2ccc([C@H]3[C@@H](CO)N4CCCCN(C(=O)Cc5ccncc5)C[C@H]34)cc2)cc1	0.97
O=C(Cc1cccnc1)N1CCCCN2[C@H](CO)[C@@H](c3ccc(C#CC4(O)CCCC4)cc3)[C@@H]2C1	1.5
O=C(Cc1ccccn1)N1CCCCN2[C@@H](CO)[C@@H](c3ccc(Br)cc3)[C@@H]2C1	3.2
O=C(Cc1ccccn1)N1CCCCN2[C@H](C1)[C@@H](c1ccc(-c3ccc(F)cc3)cc1)[C@@H]2CO	4.4
SMILES	IDE exosite inh
OC[C@@H]1Nc2ccc(C#Cc3cccnc3)cc2[C@H]2NCC[C@@H]12	-0.33
O=C(Cc1ccccn1)N1CCCCN2[C@H](C1)[C@@H](c1ccc(Br)cc1)[C@@H]2CO	-0.067
O=C(Cc1ccccc1)N1CCCCN2[C@H](CO)[C@@H](c3ccc(C#Cc4ccccc4)cc3)[C@H]2C1	0.71
O=C(Cc1ccccn1)N1CCCCN2[C@H](CO)[C@H](c3ccc(C#Cc4ccccc4)cc3)[C@@H]2C1	-5.2*
C/C=C/c1ccc(C2[C@@H]3CN(Cc4cccnc4)C[C@H]2N3)cc1 (some centres not stated)	-0.36
O=C(Cc1ccccn1)N1CCCCN2[C@H](CO)[C@@H](c3ccc(-c4ccc(F)cc4)cc3)[C@H]2C1	4.4
O=C(Cc1ccncc1)N1CCCCN2[C@H](CO)[C@@H](c3ccc(C#Cc4ccccc4F)cc3)[C@H]2C1	-2.5
COc1ccc(C#Cc2ccc([C@@H]3[C@@H](CO)N4CCCCN(C(=O)Cc5ccccc5)C[C@@H]34)cc2)cc1	1.5
O=C(O)[C@@H]1[C@@H](CO)[C@@H]2Cn3c(ccc(C4=CCCCC4)c3=O)[C@H]1N2C(=O)Cc1ccccn1	0.84
COc1ccc(C#Cc2ccc([C@H]3[C@H]4CN(C(=O)Cc5ccncc5)CCCCN4[C@H]3CO)cc2)cc1	-3.5*
COc1ccc(C#Cc2ccc([C@H]3[C@@H](CO)N4CCCCN(C(=O)Cc5cccnc5)C[C@H]34)cc2)cc1	-1.3
C/C=C/c1ccc(C2[C@@H]3CN(C(=O)CN(C)C)C[C@H]2N3)cc1 (some centres not stated)	0.55
O=C(Cc1ccncc1)N1CCCCN2[C@H](CO)[C@@H](c3ccc(C#CC4(O)CCCC4)cc3)[C@@H]2C1	0.2
O=C(Cc1ccccn1)N1CCCCN2[C@@H](CO)[C@H](c3ccc(-c4ccc(F)cc4)cc3)[C@@H]2C1	2.5
O=C(Cc1cccnc1)N1CCCCN2[C@H](CO)[C@@H](c3ccc(/C=C/c4ccccc4)cc3)[C@@H]2C1	-8.8*
COc1cccc(-c2ccc([C@@H]3[C@@H](CO)N4CCCCN(C(=O)Cc5ccncc5)C[C@@H]34)cc2)c1	-2.3
CCC(=O)N1[C@@H]2c3ccc(C4=CCCC4)c(=O)n3C[C@H]1[C@H](CO)[C@H]2C(=O)OC	0.59
N#Cc1cccc(-c2ccc([C@H]3[C@H]4CN(C(=O)Cc5ccncc5)CCCCN4[C@H]3CO)cc2)c1	1.3
O=C(Cc1ccccn1)N1CCCCN2[C@H](C1)[C@H](c1ccc(-c3ccc(F)cc3)cc1)[C@@H]2CO	1.3
O=C(Cc1cccnc1)N1CCCCN2[C@H](CO)[C@@H](c3ccc(C#CC4CCCC4)cc3)[C@@H]2C1	3.2
O=C(Cc1ccccc1)N1CCCCN2[C@H](C1)[C@H](c1ccc(C#Cc3ccccc3)cc1)[C@@H]2CO	-4.3*
N#Cc1cccc(-c2ccc([C@@H]3[C@@H](CO)N4CCCCN(C(=O)Cc5ccccc5)C[C@H]34)cc2)c1	0.49
Cc1ccccc1-c1ccc([C@H]2[C@@H](CO)N3CCCCN(C(=O)Cc4ccccn4)C[C@@H]23)cc1	-5.7*
O=C(Cc1ccccn1)N1CCCCN2[C@H](CO)[C@@H](c3ccc(C#Cc4ccccc4)cc3)[C@@H]2C1	-4.9*
N#Cc1ccc(-c2ccc([C@H]3[C@H](CO)N4CCCCN(C(=O)Cc5ccccc5)C[C@@H]34)cc2)cc1	1.2
SMILES	IDE exosite inh
Cc1ccccc1-c1ccc([C@@H]2[C@H](CO)N3CCCCN(C(=O)Cc4ccccn4)C[C@@H]23)cc1	-16*
O=C(Cc1ccccc1)N1CCCCN2[C@H](CO)[C@@H](c3ccc(C#Cc4ccccc4)cc3)[C@@H]2C1	-1.3
COC(=O)[C@@H]1[C@@H](CO)[C@@H]2Cn3c(ccc(-c4ccc(F)cc4)c3=O)[C@H]1N2C(=O)c1ccccc1F	-0.72
CN(C)CC#Cc1ccc([C@@H]2[C@H]3CN(C(=O)Cc4ccccn4)CCCCN3[C@H]2CO)cc1	0.57
N#Cc1cccc(-c2ccc([C@@H]3[C@@H](CO)N4CCCCN(C(=O)Cc5cccnc5)C[C@H]34)cc2)c1	1.1
O=C(Cc1ccncc1)N1CCCCN2[C@H](CO)[C@H](c3ccc(C#Cc4ccccc4F)cc3)[C@H]2C1	-4.2*
O=C(Cc1ccncc1)N1CCCCN2[C@@H](CO)[C@@H](c3ccc(C#Cc4ccccc4F)cc3)[C@@H]2C1	-5.4*

Source: PubChem BioAssay (Broad Institute)
